# Results reported in PubChem BioAssay.
# “And” between values parts separate entries of the source, which are not always exact repeats. Equal values may be shown once. Some structures have more than one record in an assay (separate samples or runs), and their calls can disagree. The source made the active and inactive calls.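 How the source made its calls, unless noted: active means compounds whose cell count with miR-34 switched on is under 0.7 times the count with it off; inactive means the rest.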
# How the values were obtained:
# [1] = liver-stage malaria parasite growth inhibition, primary screen, cell-based, HepG2, luciferase luminescence, HepG2 viability (AID 624349; in the data active means parasite load remaining mostly below about 12%, no sharp cut-off; inactive means mostly above about 10%;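 further: 100% = mean of DMSO negative control wells on the same plate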); details: P. berghei liver stage in HepG2, luciferase luminescence, concentration not given here; parasite load remaining: stronger effect = lower value; viability: measured here: HepG2 viability without parasites
# [2] = stimulators of nuclear beta-catenin in C2C12, primary screen, imaging, WNT3A-conditioned medium, mouse C2C12, NPC library (AID 1117326; in the data active means nuclear beta-catenin stimulation mostly above about 4.2%, no sharp cut-off; inactive means mostly below about 10%); details: stronger effect = higher value
# [3] = stimulators of insulin release from INS-1E, primary screen, cell-based, 5 mM glucose, NPC library (AID 1117329;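 active means compound raises insulin release from rat beta cells at 5 mM glucose, no numeric limit stated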); details: rat INS-1E insulin secretion, at 10 µM, stronger effect = higher value
# [4] = growth inhibition of GSK3B-pretreated HCT116 cells – cell-based, CellTiter-Glo, 0.2 to 20 µM (AID 1117336;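 active means compounds lowering colon cancer cell viability after pretreatment blocking the GSK3B kinase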); details: HCT116 viability after GSK3B inhibitor, at 20 µM, stronger effect = higher value
# [5] = inhibition of endothelial tube formation, primary screen, imaging, VEGF stimulated, CD31 staining, tube area, NPC library (AID 1117340;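 active means compound that reduces growth-factor-driven endothelial tube area in a mixed cell culture, no cutoff stated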); details: VEGF-stimulated ADSC/ECFC co-culture, at 10 µM, stronger effect = higher value
# [6] = glucagon-like peptide 1 release enhancers, primary assay, NCI-H716 cell line, NPC library (AID 1117341;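 active means compound raises GLP1 secretion from the human gut endocrine cells, with no numeric limit stated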); details: NCI-H716 cells, at 10 µM, stronger effect = higher value
# [7] = HCT116 colon cancer cell growth inhibition, primary screen, CellTiter-Glo luminescence, NPC library (AID 1117342;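 active means compounds that lower survival of HCT116 colon cancer cells in the luminescence readout, no numeric limit stated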); details: at 20 µM (top of the series)
# [8] = CellTiter-Glo luminescent readout of SW480 viability loss, NPC library primary (AID 1117343;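 active means compounds that lower viability of the colon cancer cells in the luminescence readout, with no numeric limit stated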); details: CellTiter-Glo luminescence; at 20 µM (top of the series)
# [9] = decreased DLD-1 cellular survival, CellTiter-Glo luminescent readout, NPC compound collection, primary HTS (AID 1117346;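 active means compounds that lower survival of DLD-1 colon cancer cells in the luminescence readout, no cutoff given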); details: DLD-1 viability, CellTiter-Glo luminescence; at 20 µM (top of the series)
# [10] = target: 6-phosphogluconate dehydrogenase, decarboxylating (Homo sapiens) (UniProt P52209); experiment: 6PGD enzyme inhibitors, primary screen, biochemical, human, recombinant enzyme, NADPH absorbance (AID 1159550;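 active means at least 20% inhibition of 6-phosphogluconate dehydrogenase activity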); details: recombinant 6PGD, NADPH absorbance 341 nm; at 10 µM; stronger effect = higher value
# [11] = differential killing of epithelial or mesenchymal cells, primary screen, imaging, PC-3E GFP, TEM4-18 mCherry, co-culture (AID 1345086;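 active means compounds killing one labelled cell type while sparing the other, by normalised counts and ratio limits, not self-fluorescent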;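 on all read-outs here: cells exposed to compound for 72 h before imaging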;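 on red/green cell ratio (normalised): normalised mesenchymal count divided by normalised epithelial count so high means epithelial killing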); details: imaging cell counts, at 1 µM; for red/green cell ratio (normalised): actives lie on both sides
# [12] = test system: Aerobactin synthetase IucA (Klebsiella pneumoniae hvKP1); experiment: Biochemical IucA enzyme inhibition primary screen of the Spectrum library (AID 1346200; call rule not given here;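 further: 100% = wells without compound and 0% = wells lacking enzyme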); details: malachite green pyrophosphate, A620, at 8 µM, stronger effect = lower value
# [13] = sensitizers of A549 cells to miR-34 induction, primary screen, imaging, A549 dox-inducible miR-34, nuclei and caspase counts (AID 1347080); details: A549 miR-34 inducible, Hoechst nuclei count, 48 h
# [14] = target: NAD(+) hydrolase SARM1 (Homo sapiens) (UniProt Q6SZW1); experiment: SARM1 TIR NADase inhibitors, cell lysate, NAD-Glo luminescence (AID 1508614;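 active means compound whose remaining NAD level is above about 45 nM, limit read from the data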); details: SAM-TIR HEK293T lysate NADase, at 1 µM, stronger effect = higher value
# [15] = target: Mitogen-activated protein kinase 7 (Homo sapiens) (UniProt Q13164); experiment: ERK5 transactivation activators in reporter cells, primary screen, cell-based, HTS (AID 1508626;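 active means luciferase signal above three times the same-plate solvent-only control wells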;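 further: luciferase driven by Gal4-ERK5 fusion binding five Gal4 sites before minimal TATA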); details: HeLa Gal4-ERK5 transactivation, 18 h, at 5 µM, stronger effect = higher value
# [16] = hESC survival regulators, cell-based (AID 493140; call rule not given here;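 further: cells exposed to compounds for four days before counting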); details: human embryonic stem cell survival screen; stronger effect = higher value
# [17] = test system: Aerobactin synthetase IucA (Klebsiella pneumoniae, hypervirulent); experiment: IucA enzyme inhibition, biochemical, LOPAC library, absorbance readout (AID 1346212; call rule not given here;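 further: 100% = no compound wells and 0% = no enzyme wells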); details: IucA enzyme assay, absorbance (OD) readout; stronger effect = lower value;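 tested at 8 µM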
# [18] = survival rescue of mitochondrial mutant cells in low glucose, primary screen, MELAS cybrids, Rieske KO mouse fibroblasts, CellTiter-Glo (AID 1508586;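 active means mean z-score across replicates of 1.96 or higher in either the MELAS or the Rieske mutant cell line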;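 further: z relative to plate mean and SD of compound and empty wells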)
# [19] = viability rescue of complex I mutant cybrids, primary screen, cell-based, galactose medium, ATP luminescence (AID 1645843;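 active means z-score of at least 1.8 in each of two replicates, scored against plate mean and spread of sample wells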;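 further: positive z means more ATP and so rescue of galactose-driven cybrid death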); details: complex I mutant cybrid cells, 72 h, stronger effect = higher value
# [20] = measured here: epithelial PC-3E GFP cell survival
# [21] = measured here: mesenchymal TEM4-18 mCherry cell survival
# [22] = measured here: relative caspase fold change +Dox/-Dox
# [23] = measured here: total cells with miR-34 induction, stronger effect = lower value
# [24] = measured here: total cells without miR-34 induction
# [25] = MELAS cybrid survival, CellTiter-Glo 48 h, stronger effect = higher value
# [26] = Rieske KO mouse fibroblast survival, CellTiter-Glo 72 h
# Chain of NAD(+) hydrolase SARM1 (Homo sapiens) (Q6SZW1 whole entry, looked up, the tested form may be a part): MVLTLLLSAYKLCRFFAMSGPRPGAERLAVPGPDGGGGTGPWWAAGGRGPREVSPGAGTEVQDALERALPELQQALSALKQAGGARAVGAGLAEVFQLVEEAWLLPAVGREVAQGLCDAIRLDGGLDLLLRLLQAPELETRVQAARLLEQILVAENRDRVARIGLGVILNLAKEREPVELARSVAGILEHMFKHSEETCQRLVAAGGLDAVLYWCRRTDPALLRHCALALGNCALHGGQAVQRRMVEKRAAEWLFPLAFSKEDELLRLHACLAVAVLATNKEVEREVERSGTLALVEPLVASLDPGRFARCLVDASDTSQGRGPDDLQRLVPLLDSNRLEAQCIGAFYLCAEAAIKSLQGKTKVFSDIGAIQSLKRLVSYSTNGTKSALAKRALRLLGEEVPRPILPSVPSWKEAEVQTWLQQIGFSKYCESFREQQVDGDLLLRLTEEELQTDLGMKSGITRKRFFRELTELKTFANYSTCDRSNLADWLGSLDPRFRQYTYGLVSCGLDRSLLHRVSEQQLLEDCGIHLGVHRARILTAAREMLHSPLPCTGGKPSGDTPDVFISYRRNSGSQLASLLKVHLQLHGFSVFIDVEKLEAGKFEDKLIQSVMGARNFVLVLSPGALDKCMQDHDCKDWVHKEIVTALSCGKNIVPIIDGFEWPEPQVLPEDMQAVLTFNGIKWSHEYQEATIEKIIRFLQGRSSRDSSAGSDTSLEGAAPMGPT
# Chain of Mitogen-activated protein kinase 7 (Homo sapiens) (Q13164 whole entry, looked up, the tested form may be a part): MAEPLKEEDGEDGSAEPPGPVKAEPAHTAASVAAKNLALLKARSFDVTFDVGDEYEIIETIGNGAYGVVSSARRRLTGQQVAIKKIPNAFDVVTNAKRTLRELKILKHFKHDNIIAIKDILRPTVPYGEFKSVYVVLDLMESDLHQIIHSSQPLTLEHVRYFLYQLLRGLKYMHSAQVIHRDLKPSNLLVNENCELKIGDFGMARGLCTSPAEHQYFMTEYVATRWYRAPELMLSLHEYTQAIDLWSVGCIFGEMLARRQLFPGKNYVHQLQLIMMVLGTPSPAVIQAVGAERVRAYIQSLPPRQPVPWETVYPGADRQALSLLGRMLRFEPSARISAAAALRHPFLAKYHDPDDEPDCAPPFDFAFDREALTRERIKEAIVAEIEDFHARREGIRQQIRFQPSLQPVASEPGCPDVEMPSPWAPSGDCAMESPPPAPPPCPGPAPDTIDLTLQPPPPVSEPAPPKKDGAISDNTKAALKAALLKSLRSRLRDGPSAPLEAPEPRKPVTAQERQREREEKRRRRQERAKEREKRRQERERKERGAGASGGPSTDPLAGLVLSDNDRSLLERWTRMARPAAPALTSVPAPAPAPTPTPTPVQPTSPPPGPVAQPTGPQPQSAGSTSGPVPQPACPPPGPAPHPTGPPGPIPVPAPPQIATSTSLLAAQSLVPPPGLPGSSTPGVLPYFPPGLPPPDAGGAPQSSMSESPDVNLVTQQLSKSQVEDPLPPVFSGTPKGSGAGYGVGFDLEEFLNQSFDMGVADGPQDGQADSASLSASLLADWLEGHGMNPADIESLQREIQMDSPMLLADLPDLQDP
# Chain of 6-phosphogluconate dehydrogenase, decarboxylating (Homo sapiens) (P52209 whole entry, looked up): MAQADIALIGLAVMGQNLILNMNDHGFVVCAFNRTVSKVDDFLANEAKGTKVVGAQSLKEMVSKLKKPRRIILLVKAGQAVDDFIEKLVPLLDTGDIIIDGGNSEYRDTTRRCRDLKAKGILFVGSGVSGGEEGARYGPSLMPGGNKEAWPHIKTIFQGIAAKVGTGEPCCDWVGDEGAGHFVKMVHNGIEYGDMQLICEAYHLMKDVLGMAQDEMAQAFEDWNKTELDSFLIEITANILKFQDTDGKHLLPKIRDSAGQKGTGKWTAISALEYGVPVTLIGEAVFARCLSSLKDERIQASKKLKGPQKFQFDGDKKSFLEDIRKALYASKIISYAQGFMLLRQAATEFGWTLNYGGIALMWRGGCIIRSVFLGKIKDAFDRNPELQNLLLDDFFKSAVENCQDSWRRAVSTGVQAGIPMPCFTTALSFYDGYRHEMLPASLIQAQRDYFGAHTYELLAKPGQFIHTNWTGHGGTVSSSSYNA
smiles,measurement,setting,value
NCCc1cc(O)c(O)cc1O,parasite load remaining,[1],70% (inactive) and 42.8% (inactive)
same,viability,[1],70% and 87.6%
same,nuclear beta-catenin stimulation,[2]; at 10 µM,2.4% (inactive)
same,nuclear beta-catenin stimulation,"[2]; stimulation, at 2 µM",2.4%
same,insulin secretion stimulation,[3],1.2% (inactive)
same,viability decrease,[4],-22.3% (inactive)
same,tube area decrease,[5],18.6% (inactive)
same,GLP1 secretion stimulation,[6],-8.1% (inactive)
same,inhibition of viability,[7],15.3% (inactive)
same,viability decrease (inhibition),[8],142% (active)
same,viability decrease (inhibition),[9],78.2% (active)
same,inhibition,[10],13% (inactive)
same,red/green cell ratio (normalised),[11],1.14 (inactive)
same,normalised cell number,[11]; [20],1.02
same,normalised cell number,[11]; [21],1.17
same,activity remaining,[12],78.8% (inactive)
same,fold change,[13]; stronger effect = lower value,0.838 (inactive)
same,fold change,[13]; [22],0.786
same,cell count,[13]; [23],10500
same,cell count,[13]; [24],12600
same,remaining NAD,[14],10 nM (inactive)
same,luciferase signal,[15],156 AU (inactive)
COc1ccc(Cc2nccc3cc(OC)c(OC)cc23)cc1OC,survival,[16],5.5 (inactive)
same,nuclear beta-catenin stimulation,[2]; at 10 µM,1.4% (inactive)
same,nuclear beta-catenin stimulation,"[2]; stimulation, at 2 µM",-0.3%
same,insulin secretion stimulation,[3],-2.5% (inactive)
same,viability decrease,[4],54.7% (active)
same,tube area decrease,[5],59.3% (active)
same,GLP1 secretion stimulation,[6],2.3% (inactive)
same,inhibition of viability,[7],39.8% (inactive)
same,viability decrease (inhibition),[8],112% (active)
same,viability decrease (inhibition),[9],14.5% (inactive)
same,inhibition,[10],-8.16% (inactive)
same,red/green cell ratio (normalised),[11],0.84 (inactive)
same,normalised cell number,[11]; [20],1
same,normalised cell number,[11]; [21],0.83
same,activity remaining,[12],114% (inactive)
same,remaining activity,[17],119% (inactive)
same,fold change,[13]; stronger effect = lower value,1.24 (inactive) and 0.81 (inactive) and 0.838 (inactive)
same,fold change,[13]; [22],0.505 and 1.57 and 3.09
same,cell count,[13]; [23],7270 and 6810 and 7780
same,cell count,[13]; [24],5860 and 8410 and 9280
same,z-score,[18]; [25],0.889 (inactive)
same,z-score,[18]; [26],0.124
same,remaining NAD,[14],10 nM (inactive)
same,luciferase signal,[15],24 AU (inactive)
same,z-score,[19],-1.28 (inactive)
CCCCCCCCC(=O)NCc1ccc(O)c(OC)c1,nuclear beta-catenin stimulation,[2]; at 10 µM,2.1% (inactive)
same,nuclear beta-catenin stimulation,"[2]; stimulation, at 2 µM",1.1%
same,insulin secretion stimulation,[3],-0.6% (inactive)
same,viability decrease,[4],4.5% (inactive)
same,tube area decrease,[5],21.4% (inactive)
same,GLP1 secretion stimulation,[6],4% (inactive)
same,inhibition of viability,[7],1.8% (inactive)
same,viability decrease (inhibition),[8],49.7% (inactive)
same,viability decrease (inhibition),[9],11.7% (inactive)
same,inhibition,[10],-12.3% (inactive)
same,activity remaining,[12],92.7% (inactive)
same,remaining NAD,[14],10 nM (inactive)
same,luciferase signal,[15],52 AU (inactive)
CCCCCCCCCCCCCCCC[N+](C)(C)C,parasite load remaining,[1],86.4% (inactive) and 31.9% (inactive)
same,viability,[1],75.1% and 81.2%
same,nuclear beta-catenin stimulation,[2]; at 10 µM,19.2% (inactive)
same,nuclear beta-catenin stimulation,"[2]; stimulation, at 2 µM",9.4%
same,insulin secretion stimulation,[3],-0.3% (inactive)
same,viability decrease,[4],100% (active)
same,tube area decrease,[5],109% (active)
same,GLP1 secretion stimulation,[6],40.8% (active)
same,inhibition of viability,[7],102% (active)
same,viability decrease (inhibition),[8],123% (active)
same,viability decrease (inhibition),[9],104% (active)
same,inhibition,[10],-5.61% (inactive)
same,red/green cell ratio (normalised),[11],0.49 (inactive)
same,normalised cell number,[11]; [20],0.64
same,normalised cell number,[11]; [21],0.31
same,activity remaining,[12],108% (inactive)
same,fold change,[13]; stronger effect = lower value,0.616 (active) and 0.9 (inactive)
same,fold change,[13]; [22],3.21 and 2.28
same,cell count,[13]; [23],4400 and 4060
same,cell count,[13]; [24],7150 and 4510
same,z-score,[18]; [25],-0.416 (inactive)
same,z-score,[18]; [26],-0.288
same,remaining NAD,[14],10 nM (inactive)
same,luciferase signal,[15],96 AU (inactive)
